# Inconclusive results are not listed. Where a call stands in place of a potency, no number is given. Activity calls are given as the source filed them. Calls follow the shape of the dose curve; as a rule, active = well fitted cell-killing curve with a large enough effect in the repeat runs; inconclusive = weak or mixed curves, or effect the other way; inactive = flat fitted curve, though single readings scatter.
# Assay: cAMP Responsive Elements (CRE) small molecule antagonists, cell-based qHTS assay: qHTS cell viability counter screen (AID 2060913); also: nearly all actives have a fitted effect of over 40% in size
# Conditions: CRE-bla HEK293T viability, CellTiter-Glo luminescence, 5 h; series mostly up to 92.4 µM
# Source text: U.S. Tox21 Program National Center for Advancing Translational Sciences [NCATS] Division of Preclinical Innovation [DPI] U.S. Environmental Protection Agency [EPA] National Institutes of Environmental Health Sciences [NIEHS] National Toxicology Program [NTP] U.S. Food and Drug Administration [FDA] Tox21 Assay Overview: CREB (cyclic-AMP Responsive Element Binding Protein) is a cellular transcription factor. It binds to certain DNA sequences called cAMP Responsive Elements (CRE) and regulates the transcription of the genes. […] This cell line can be used to find agonists/antagonists of the cyclic AMP signaling pathway. The activation of the report gene under culture conditions can be detected by fluorescence intensity. This cell line has been used to screen the Tox21 10K compound library to identify agonists that induce oxidative stress. The cytotoxicity of the Tox21 compound library against the CRE-bla cell line was tested in parallel by measuring the cell viability using CellTiter-Glo assay (Promega, Madison, WI) in the same wells.
# Tox21 Assay Protocol Summary: CRE-bla Hek 293T cells were suspended in assay medium (DMEM containing 10% dialyzed FBS, 0.1 mM NEAA, 1 mM sodium pyruvate and 25 mM HEPES) and dispensed at 2,000 cells/4 uL /well into 1536-well black wall/clear bottom plates using a Multidrop Combi (ThermoFisher Scientific, Waltham, MA) dispenser. After the assay plates were incubated at 37 C/5% CO2 for 18 hrs, 23 nL of compounds dissolved in DMSO, positive controls or DMSO only was transferred to the assay plate by a pintool workstation (Kalypsys, San Diego, CA), followed by addition of 1 uL of 1.25uM NKH477 (0.25 uM as final concentration) in assay medium using a Flying Reagent Dispenser (Aurora Discovery, San Diego, CA). The plates were incubated at 37 C and 5% CO2 for 3 hrs. Then 1 uL of LiveBLAzer B/G FRET substrate (Invitrogen, Carlsbad, CA) was added to each well using Bioraptr Flying Reagent Dispenser (FRD, Aurora Discovery, San Diego, CA). The plates were incubated at room temperature for 2 h, then fluorescence intensities were measured using an Envision plate reader (PerkinElmer, Shelton, CT) at Excitation 405nm, Emission 460nm and 530nm. The % activity was determined from the ratio of 460nm/530nm. For cell viability readout that measures cytotoxicity, 4 uL /well of CellTiter-Glo reagent was added into the assay plates using Bioraptr FRD. After 30 min incubation at room temperature, the luminescence intensity in the assay plates was measured using a ViewLux (PerkinElmer, Shelton, CT) plate reader.
# Potency is read from the fitted curve at half-maximal effect.
row,SMILES,Potency
1,CCCCN(CC)C(=O)SCCC,inactive
2,c1ccc2nc(N3CCNCC3)ccc2c1,inactive
3,C1CN2CCN1CC2,inactive
4,CCC1(C2=NCCN2)Cc2ccccc2O1 (stereo not given),inactive
5,O=C1NCN(c2ccccc2)C12CCN(CCCOc1ccc(F)cc1)CC2,inactive
6,ClCCCCl,inactive
7,O=C(O)C(Br)CBr (stereo not given),inactive
8,C[C@@H]1CC[C@@]2(OC1)O[C@H]1[C@@H](O)[C@H]3[C@@H]4CC[C@H]5C[C@@H](O[C@@H]6O[C@H](CO)[C@H](O[C@@H]7O[C@H](CO)[C@@H](O)[C@H](O[C@@H]8OC[C@@H](O)[C@H](O)[C@H]8O)[C@H]7O[C@@H]7O[C@H](CO)[C@@H](O)[C@H](O[C@@H]8O[C@H](CO)[C@@H](O)[C@H](O)[C@H]8O)[C@H]7O)[C@H](O)[C@H]6O)[C@H](O)C[C@]5(C)[C@H]4CC[C@]3(C)[C@H]1[C@@H]2C,32.5 µM (active)
9,COP(=S)(OC)Oc1ccc([N+](=O)[O-])cc1Cl,inactive
10,CN(N=O)c1ccc([N+](=O)[O-])cc1,inactive
11,CCC(C)(C)C(=O)OC1=C(c2ccc(Cl)cc2Cl)C(=O)OC12CCCCC2,inactive
12,[O]=[Cd],inactive
13,Cc1ccc2cc(C)ccc2c1,inactive
14,CCCCCCCCCCCCN(C)C,inactive
15,Cc1ccccc1[N+](=O)[O-],inactive
16,CCC1(c2ccccc2)C(=O)NC(=O)NC1=O,inactive
17,CCOC(=O)C(c1c(O)c2ccccc2oc1=O)c1c(O)c2ccccc2oc1=O,inactive
18,C[N+]1(C)CCCCC1,inactive
19,CCc1cc(C)cc(CC)c1-c1c(OC(=O)C(C)(C)C)n2n(c1=O)CCOCC2,inactive
20,CCCCCCn1cc[n+](C)c1,inactive

row,SMILES,Potency
1,Nc1ccc(Cl)cc1N,inactive
2,COC(=O)c1ccc(CBr)cc1,inactive
3,COC(=O)NS(=O)(=O)c1ccc(N)cc1,inactive
4,CCOP(=O)(N=C1SCCS1)OCC,inactive
5,CCc1cccc(C)c1N(C(=O)CCl)C(C)COC (stereo not given),inactive
6,N#Cc1cccnc1,inactive
7,CCCCCCCCCl,inactive
8,c1ccc2sc(SNC3CCCCC3)nc2c1,inactive
9,Cc1cnc(C2=NC(C)(C(C)C)C(=O)N2)c(C(=O)O)c1 (stereo not given),inactive
10,CCNc1nc(NC(C)C)nc(OC)n1,inactive
11,O=C(Cl)OCCOCCOC(=O)Cl,inactive
12,CCCCCCC#N,inactive
13,[Cl-].[Cl-].[Cl-].[Fe+3],inactive
14,CCCCN=C=O,inactive
15,CC(C)c1cccc(C(C)C)c1O,inactive
16,CC(C)C1(C)N=C(c2nc3ccccc3cc2C(=O)O)NC1=O (stereo not given),inactive
17,CCCCCCCCCCCCCl,inactive
18,O=[N+]([O-])c1ccccc1O,inactive
19,CCCCCCCCCCOC(=O)c1ccccc1C(=O)OCCCCCCCCCC,inactive
20,CC[n+]1c(-c2ccccc2)c2cc(N)ccc2c2ccc(N)cc21,inactive
